# Experimental data reported in PubChem BioAssay (NCATS).
# Results filed as inconclusive are left out. Entries that show only a call come without a potency. Active and inactive are the calls of the source. Unless noted, the call rests on the fitted dose curve.
# Key:
# [1] = Primary qHTS for inhibitors of SARS-S pseudo-typed particle cell entry (AID 1479145); conditions: outcome: dose series up to 57.1 µM unless noted; further: nearly all actives have a fitted effect of over 45% in size; further: potency means the concentration at half of the fitted maximal effect
# [2] = Primary qHTS for Huh7 cytotoxicity: counterscreen for inhibitors of MERS-S pseudotyped particle cell entry (AID 1479147); conditions: outcome: dose series up to 57.1 µM unless noted
# [3] = Primary qHTS for Vero E6 cytotoxicity: counterscreen for inhibitors of SARS-S pseudo-typed particle cell entry (AID 1479150); conditions: outcome: dose series up to 57.1 µM unless noted
# [4] = KB-8-5-11 P-gp reporter qHTS against the NCATS DSHEA and TCM libraries (AID 1919977; active means well fitted curve in the direction sought with a large enough effect; an effect the other way counts as inactive or inconclusive)
# Method in brief: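 P-gp-overexpressing KB-8-5-11 cells were screened in colchicine-free medium at 500 cells/well, as a titration series. Cells were exposed for 72 h at 37C. Viability was read by CellTiter-Glo luminescence after 30 min at room temperature.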
# [5] = Primary qHTS to identify inhibitors of SARS-CoV-2 cell entry (AID 1645846); conditions: SARS-CoV-2 pseudovirus cell entry assay, luminescence; activity change, negative = inhibition: at 57.1 µM (top of the series) unless noted; further: nearly all actives have a fitted effect of over 45% in size
# Method in brief: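 HEK293 cells stably expressing human ACE2, pre-treated 1 h with compound, then infected with MLV particles pseudotyped with Wuhan-Hu-1 spike (C-terminal 19-aa truncation). Luciferase luminescence after 48 h at 37 °C, normalised to spike PP and bald PP.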
# [6] = Primary qHTS for inhibitors of MERS-S pseudo-typed particle cell entry (AID 1479149); conditions: outcome: dose series up to 57.1 µM unless noted; further: nearly all actives have a fitted effect of over 60% in size
# [7] = Confirmatory qHTS to identify inhibitors of SARS-CoV-2 cell entry (AID 1645844); further: potency means the concentration at half of the fitted maximal effect; nearly all actives have a fitted effect of over 45% in size
# Method in brief: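 Using stable human ACE2 Expi293F cells, compounds preincubated 1 hr before spike pseudoparticle infection; luciferase signal after 48 hr at 37C, 5% CO2, normalised to spike PP and no-fusion-protein PP wells.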
# [8] = VSVG counterscreen qHTS to identify inhibitors of SARS-CoV-2 cell entry (AID 1645847); further: potency means the concentration at half of the fitted maximal effect; nearly all actives have a fitted effect of over 65% in size
# Method in brief: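 HEK293-ACE2 cells (Expi293F, human ACE2) pretreated 1 h with compound, then infected with MLV-based VSV-G pseudotyped particles for 48 h at 37 C; luciferase luminescence normalized to VSV-G PP and bald PP wells.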
# [9] = Cytotoxicity counterscreen for inhibitors of SARS-CoV-2 cell entry (AID 1645845); conditions: outcome: dose series up to 57.1 µM unless noted; further: nearly all actives have a fitted effect of over 50% in size
# Method in brief: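 After a 15 min room-temperature ATPLite 1step step, luminescence reflected ATP remaining in HEK293-ACE2 cells exposed to compound for 1 h plus 48 h at 37 C, with percent activity set by cell and no-cell controls.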
# [10] = biological target: Cytochrome P450 2C9 (Homo sapiens) (UniProt P11712); assay: qHTS Assay for Inhibitors and Substrates of Cytochrome P450 2C9 (AID 883; active means well fitted curve in the direction sought with a large enough effect; an effect the other way counts as inactive or inconclusive; further: potency means the concentration at half of the fitted maximal effect; nearly all actives have a fitted effect of over 60% in size)
# Cytochrome P450 2C9 (Homo sapiens), sequence (P11712 whole entry, looked up): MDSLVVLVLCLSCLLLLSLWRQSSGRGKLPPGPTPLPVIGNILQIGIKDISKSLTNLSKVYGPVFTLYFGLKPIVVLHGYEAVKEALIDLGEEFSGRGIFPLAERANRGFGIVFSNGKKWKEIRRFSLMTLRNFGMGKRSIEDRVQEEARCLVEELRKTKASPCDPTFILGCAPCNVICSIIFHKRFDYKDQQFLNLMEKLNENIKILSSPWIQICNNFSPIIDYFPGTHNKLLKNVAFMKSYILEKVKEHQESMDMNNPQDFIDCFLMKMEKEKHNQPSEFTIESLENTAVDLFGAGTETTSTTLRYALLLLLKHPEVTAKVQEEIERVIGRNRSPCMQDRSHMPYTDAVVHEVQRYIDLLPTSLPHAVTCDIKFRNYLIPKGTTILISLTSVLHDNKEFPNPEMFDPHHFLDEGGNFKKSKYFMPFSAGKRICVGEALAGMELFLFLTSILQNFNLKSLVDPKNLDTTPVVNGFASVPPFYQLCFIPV
# Method in brief: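 A luminogenic readout tracked human CYP2C9 (10nM) converting deoxyluciferin (100uM, at KM) in 25mM KPO4 during 60 min at 37C with regenerated NADPH. Values normalized to 57uM sulphaphenazole as complete inhibition.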
# [11] = biological target: Cytochrome P450 3A4 (Homo sapiens) (UniProt P08684); assay: qHTS Assay for Activators of Cytochrome P450 3A4 (AID 885; active means well fitted curve in the direction sought with a large enough effect; an effect the other way counts as inactive or inconclusive; further: nearly all actives have a fitted effect of over 65% in size)
# Cytochrome P450 3A4 (Homo sapiens), sequence (P08684 whole entry, looked up): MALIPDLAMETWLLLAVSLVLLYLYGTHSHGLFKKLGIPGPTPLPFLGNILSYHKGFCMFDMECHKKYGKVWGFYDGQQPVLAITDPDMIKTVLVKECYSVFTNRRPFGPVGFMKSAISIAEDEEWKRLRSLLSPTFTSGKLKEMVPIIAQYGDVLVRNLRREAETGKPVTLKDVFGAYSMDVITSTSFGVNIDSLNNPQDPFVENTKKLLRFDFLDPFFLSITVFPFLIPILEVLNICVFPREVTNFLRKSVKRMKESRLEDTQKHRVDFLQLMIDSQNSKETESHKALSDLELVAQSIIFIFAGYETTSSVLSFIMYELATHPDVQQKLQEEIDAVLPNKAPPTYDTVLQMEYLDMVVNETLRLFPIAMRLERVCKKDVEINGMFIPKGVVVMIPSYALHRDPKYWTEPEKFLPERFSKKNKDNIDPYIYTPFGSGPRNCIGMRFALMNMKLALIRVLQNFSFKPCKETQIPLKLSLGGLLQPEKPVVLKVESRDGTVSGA
# Method in brief: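 Human CYP3A4 dealkylates Luciferin-PPXE to luciferin, which luciferase detection converts to light. Substrate was at its KM (25uM), buffer 200mM KPO4, reaction 60 min at RT.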
# [12] = biological target: Cytochrome P450 2D6 (Homo sapiens) (UniProt P10635); assay: qHTS Assay for Inhibitors and Substrates of Cytochrome P450 2D6 (AID 891; active means well fitted curve in the direction sought with a large enough effect; an effect the other way counts as inactive or inconclusive; further: potency means the concentration at half of the fitted maximal effect; nearly all actives have a fitted effect of over 60% in size)
# Cytochrome P450 2D6 (Homo sapiens), sequence (P10635 whole entry, looked up): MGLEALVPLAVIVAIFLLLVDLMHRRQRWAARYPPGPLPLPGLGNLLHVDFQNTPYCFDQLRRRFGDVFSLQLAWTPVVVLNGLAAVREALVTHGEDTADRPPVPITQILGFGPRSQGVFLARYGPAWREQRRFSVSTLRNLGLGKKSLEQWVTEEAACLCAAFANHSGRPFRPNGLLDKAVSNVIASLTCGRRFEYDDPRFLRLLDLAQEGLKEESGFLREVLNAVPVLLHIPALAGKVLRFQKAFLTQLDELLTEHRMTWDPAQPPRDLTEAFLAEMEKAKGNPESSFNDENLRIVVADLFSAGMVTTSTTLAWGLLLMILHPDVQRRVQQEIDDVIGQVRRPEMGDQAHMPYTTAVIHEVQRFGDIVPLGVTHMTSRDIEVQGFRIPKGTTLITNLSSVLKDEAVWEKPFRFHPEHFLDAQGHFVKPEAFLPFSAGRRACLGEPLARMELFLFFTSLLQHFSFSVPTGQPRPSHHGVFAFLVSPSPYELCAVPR
# Method in brief: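 Luminescent read-out of luciferin formed by 5 nM human CYP2D6 demethylating 30 uM Luciferin-ME EGE (Km level) over 60 min at room temperature after NADPH regeneration addition. Data normalized to full inhibition by 1.43 uM quinidine.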
# [13] = biological target: Peroxisome proliferator-activated receptor delta (Homo sapiens) (UniProt Q03181); assay: qHTS assay for small molecule agonists of peroxisome proliferator-activated receptor delta signaling (AID 588534)
# Peroxisome proliferator-activated receptor delta (Homo sapiens), sequence (Q03181 whole entry, looked up): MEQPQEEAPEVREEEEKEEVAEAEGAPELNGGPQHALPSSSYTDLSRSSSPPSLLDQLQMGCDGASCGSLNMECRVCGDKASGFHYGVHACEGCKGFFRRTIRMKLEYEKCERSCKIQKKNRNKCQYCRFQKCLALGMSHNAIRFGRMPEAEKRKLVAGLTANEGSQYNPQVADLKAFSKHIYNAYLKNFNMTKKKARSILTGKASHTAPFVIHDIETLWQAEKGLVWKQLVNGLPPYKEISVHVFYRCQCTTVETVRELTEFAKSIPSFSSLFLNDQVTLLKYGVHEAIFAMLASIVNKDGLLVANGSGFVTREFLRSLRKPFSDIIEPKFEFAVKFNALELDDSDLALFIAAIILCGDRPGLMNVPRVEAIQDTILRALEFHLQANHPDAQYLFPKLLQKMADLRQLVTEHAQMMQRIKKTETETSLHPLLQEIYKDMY
# Method in brief: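 Agonist-mode beta-lactamase reporter readout (CCF4 dye, 2 h at RT) after 18 h at 37 °C exposure to a titration; Hill-equation fitting gave EC50 and maximal response.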
smiles,measurement,setting,value
C=C1CC[C@H](O)CC1=C/C=C1\CCC[C@]2(C)[C@@H]([C@H](C)/C=C/[C@H](C)C(C)C)CC[C@@H]12,Potency,[1],inactive
same,Potency,[2],inactive
same,Potency,[3],inactive
same,Potency,[4],inactive
CC[C@@]1(O)C(=O)OCc2c1cc1n(c2=O)Cc2c-1nc1cc(F)c(C)c3c1c2[C@@H](N)CC3,Potency,[1],inactive
same,Potency,[2],inactive
same,"activity change, negative = inhibition",[5],-94.1%
COc1cc([C@@H]2c3cc4c(cc3C(O[C@@H]3O[C@@H]5CO[C@@H](c6cccs6)OC5[C@H](O)[C@H]3O)C3COC(=O)[C@@H]32)OCO4)cc(OC)c1O (some centres undefined),Potency,[1],1 µM (active)
same,Potency,[6],inactive
same,Potency,[7],0.0482 µM (active)
same,"activity change, negative = inhibition",[5],-95.7%
same,Potency,[8],0.0429 µM (active)
C=C[C@]1(C)C[C@@H](OC(=O)CSCCN(CC)CC)[C@]2(C)[C@H](C)CC[C@]3(CCC(=O)[C@H]32)[C@@H](C)[C@@H]1O,Potency,[1],20 µM (active)
same,Potency,[2],inactive
same,Potency,[3],inactive
same,Potency,[7],3.04 µM (active)
same,Potency,[8],15.2 µM (active)
C=C[C@@H]1C[C@]1(NC(=O)[C@@H]1C[C@@H](Oc2ncc(OC)c3ccc(Cl)cc23)CN1C(=O)[C@@H](NC(=O)OC(C)(C)C)C(C)(C)C)C(=O)NS(=O)(=O)C1CC1,Potency,[1],inactive
same,Potency,[2],inactive
same,Potency,[3],inactive
same,Potency,[8],10.8 µM (active)
CCC[C@H](NC(=O)[C@@H]1[C@H]2CCC[C@H]2CN1C(=O)[C@@H](NC(=O)[C@@H](NC(=O)c1cnccn1)C1CCCCC1)C(C)(C)C)C(=O)C(=O)NC1CC1,Potency,[1],inactive
same,Potency,[2],inactive
same,Potency,[3],inactive
same,Potency,[9],inactive
same,"activity change, negative = inhibition",[5],0.184%
CNCC(=O)OCc1cccnc1N(C)C(=O)OC(C)[n+]1cnn(C[C@](O)(c2cc(F)ccc2F)[C@@H](C)c2nc(-c3ccc(C#N)cc3)cs2)c1 (some centres undefined),Potency,[1],inactive
same,Potency,[2],inactive
same,Potency,[3],inactive
same,Potency,[9],inactive
C=C1CC[C@H](O)CC1=C/C=C1\CCC[C@]2(C)[C@@H]([C@H](C)CCCC(C)(C)O)CC[C@@H]12,Potency,[1],inactive
same,Potency,[2],inactive
same,Potency,[3],inactive
same,Potency,[9],inactive
CN1C(CC(=O)c2ccccc2)CCCC1CC(O)c1ccccc1 (centres undefined),Potency,[1],inactive
same,Potency,[2],inactive
same,Potency,[3],inactive
same,Potency,[9],inactive
same,Potency,[8],3.83 µM (active)
COc1ccc(C=CC(=O)O)cc1,Potency,[1],inactive
same,Potency,[2],inactive
same,Potency,[3],inactive
same,Potency,[9],inactive
same,"activity change, negative = inhibition",[5],-10.2%
CCOc1ccc2c(c1)C(C)=CC(C)(C)N2,Potency,[10],2 µM (active)
same,Potency,[11],inactive
same,Potency,[12],2.51 µM (active)
same,outcome,[13],inactive
same,Potency,[1],inactive
same,Potency,[2],inactive
same,Potency,[3],inactive
same,Potency,[7],31.2 µM (active)
same,Potency,[9],inactive
same,Potency,[8],55.5 µM (active)
